The panel holds about 83,000 compounds, 20% with a hit somewhere; the sample as a whole holds those more often.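 Each cell line was grown in a 96-well plate and treated with one concentration of compound for 48 hours. Values below 10 were considered active.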 Unmarked numbers belong to inactive results. Calls of active or inactive are those of the source.

The assay relates to NCI-H322M lung. The assay is described as follows: NCI-60 one-dose screen, 48 h (100 = growth as untreated, 0 = no growth, -100 = all killed). The conditions noted are these: 10 µM unless noted. The method, then:
Growth inhibition of the NCI-H322M human Non-Small Cell Lung tumor cell line is measured as a screen for anti-cancer activity. Cells are grown in 96 well plates and exposed to the test compound for 48 hours. Compounds are tested at a single concentration, which is 10^-5 M for most compounds. The reported endpoint is percent growth (GI% or GIPRCNT), where numbers from 0 - 100% represent growth inhibition, and numbers from -100% - 0 represent cell death. For example, a value of 40 represents 60% growth inhibition. A value of 0 means no net growth occurred over the course of the experiment. A value of -40 indicates 40% of cells at the beginning of the experiment died by the end of the experiment. A value of -100 means all cells are dead at the end of the experiment.
NCI-60 Human Tumor Cell Lines Screen was performed using the standard one-dose NCI protocol, which is described in more detail at https://dtp.cancer.gov/discovery_development/nci-60/default.htm.
Compounds with GIPRCNT values below 10 were considered active. Activity score was based on GIPRCNT using the following formula: […]
Score is 0 for GIPRCNT values of 100 or above, 50 for GIPRCNT values of 0, and 100 for GIPRCNT values of -100.
As to `COc1ccc(NS(=O)(=O)c2ccc(-c3cnc(C4CC4)o3)cc2)cc1Cl`, the growth is 52.2%. To `CC(C)C(=O)Nc1ccc(-c2nc(-c3cccc(O)c3)c(-c3ccnc(Br)c3)[nH]2)cc1` belongs 65.8%. Then `O=C(NCCCNc1cc(-c2cn(-c3ccccc3)nc2-c2cccc(O)c2)ccn1)Nc1cccc(C(F)(F)F)c1`, with 54.2%. To `C/C(=N\NC(=O)CSc1nc2sc3c(c2c(=O)n1-c1ccccc1)CCC(C)C3)c1ccc(Cl)cc1` (stereo not given) belongs 51.3%; to `CCOC(=O)Nc1cccc(-n2cnc3cc(-c4ccc(O)cc4)ccc32)c1`, 47.3%; to `Nc1nc(-c2cccc([N+](=O)[O-])c2)c(N=Nc2ccccc2[N+](=O)[O-])s1`, 76.7%. Take `CN(c1ccc(Br)cc1)S(=O)(=O)c1ccc(-c2cnc(C3CC3)o2)cc1`: the growth is 46.5%. `Cc1cc(O)c(=O)cc2c1C[C@H]1CC(C)(C)/C=C/C[C@]3(C)Oc4cc(=O)c(O)cc(C)c4C[C@H]3C[C@H](O)[C@@]1(C)O2`: the growth was 16%. With `Cc1cc(Cl)cc(NS(=O)(=O)c2ccc(-c3cnc(C4CC4)o3)cc2)c1`, the growth is 46.7%. Turning to `COc1cc(/C=N/n2cnc3oc(-c4ccccc4)cc3c2=N)cc(CN2CCCCC2)c1O`, the growth was -1.45% (active). Then `O=C(NCCNc1cc(-c2cn(-c3ccccc3)nc2-c2cccc(O)c2)ccn1)Nc1ccc(Cl)c(C(F)(F)F)c1`, with 68.4%; and `O=[N+]([O-])c1ccc(-c2nnc(SCc3ccc(O)c4ncccc34)n2-c2ccccc2)cc1`, with 41.7%.

Take `CCOC(=O)c1c(NCC(=O)Nc2cccc([N+](=O)[O-])c2)sc2c1CCCC2`: the growth is -29.2% (active). For `COc1ccc([C@H]2[C@H](O)C(=O)N2c2cc(OC)c(OC)c(OC)c2)cc1Cl`, the growth is 49.1%.

For `CCCC(=O)NC(c1cccnc1)c1cc(Cl)c2cccnc2c1O` (stereo not given), the growth was 47.1%. To `COc1cc(C2=NN(C(C)=O)C(c3ccc(N4CCOCC4)cc3)C2)cc(OC)c1OC` (stereo not given) belongs 88.1%; to `CCOC(=O)c1c(NC(=O)c2ccc(C(C)(C)C)cc2)sc2cc(OCCN3CCCCC3)ccc12`, 83.1%; to `Nc1ccc(-c2nnc(SCc3ccc(O)c4ncccc34)o2)cc1`, -0.446% (active). To `COc1ccc([C@H]2c3[nH]c4ccccc4c3C[C@@H]3C(=O)N(C4CCN(Cc5ccccc5)CC4)CC(=O)N23)c(OC)c1` belongs 90.1%; to `CC(C)C[C@H]1C(=O)O[C@H](C(C)C)C(=O)N(C)[C@@H](C(C)C)C(=O)O[C@H](C(C)C)C(=O)N(C)[C@@H](C(C)C)C(=O)O[C@H](C(C)C)C(=O)N1C`, 13.3%. In the case of `O=c1oc2ccc(-c3ccc(F)cc3F)cc2c(=O)n1-c1ccc(F)c(F)c1`, the growth is 6.5% (active). Then `CC(=O)NC(C)(C)C(=O)N[C@@H](C)C(=O)NC(C)(C)C(=O)N[C@@H](C)C(=O)NC(C)(C)C(=O)N[C@@H](C)C(=O)N[C@@H](CCC(N)=O)C(=O)NC(C)(C)C(=O)N[C@H](C(=O)NC(C)(C)C(=O)NCC(=O)N[C@@H](CC(C)C)C(=O)NC(C)(C)C(=O)N1CCC[C@H]1C(=O)N[C@H](C(=O)NC(C)(C)C(=O)NC(C)(C)C(=O)N[C@@H](CCC(N)=O)C(=O)N[C@@H](CCC(N)=O)C(=O)N[C@H](CO)CC1CCCCC1)C(C)C)C(C)C`, with 94.2% [5 µM]. Then `Brc1cccc(/C=N/Nc2nc(N/N=C/c3cccc(Br)c3)nc(N3CCOCC3)n2)c1`, with 52.8%; and `O=S(=O)(Nc1cc(Cl)cc(Cl)c1)c1ccc(-c2cnc(C3CC3)o2)cc1`, with 49.9%. To `NS(=O)(=O)Oc1ccc2nc(Nc3ccc(F)c(F)c3)ccc2c1` belongs 92.9%; to `N#Cc1c(NC(=O)c2ccc(F)c(Cl)c2)sc2c1CCC(=O)C2`, 53.6%; to `CCOC(=O)c1c(NCC(=O)Nc2cccc(Cl)c2)sc2c1CCCC2`, 91.4%.

As to `CCCCCCNC(=O)Oc1ccc(/C(=C(\C)c2ccc(OC)cc2)c2ccc(OCCN(C)C)cc2)cc1`, the growth was 89%. With `COc1ccc(/C=C/C(=O)c2nnn(-c3ccc(C(=O)O)cc3)c2C)cc1OC`, the growth is 91.3%. On to `CN1CCN(c2ccc(NC(=O)Nc3ccc4c(ccn4-c4cccc(C(N)=O)n4)c3)cc2C(F)(F)F)CC1`, for which the growth was 58.3%. To `CC1OC(O[C@@H]2C(O)C(CO)OC(O[C@H]3COC(O[C@H]4CC[C@]5(C)[C@H]6CC[C@]78OC[C@@]9(CC[C@](C)(C=O)C[C@H]97)[C@H](O)C[C@@]8(C)[C@]6(C)CC[C@H]5C4(C)C)[C@@H](OC4OC(CO)[C@@H](O)[C@@H](O)[C@@H]4O)[C@@H]3O)[C@H]2OC2OC[C@@H](O)[C@@H](O)[C@@H]2O)[C@@H](O)[C@@H](O)[C@H]1O` (stereo not given in full) belongs -35.3% (active). To `Cc1cc(F)cc(NS(=O)(=O)c2ccc(-c3cnc(C4CC4)o3)cc2)c1` belongs 46.9%; to `Cc1nn(-c2ccc(Cl)cc2)c(C)c1N=Nc1ccc2oc(=O)ccc2c1`, 104%. In the case of `Cc1cccc(NC(c2cc3cccc4ccc5cccc2c5c43)c2nnnn2C(C)(C)C)c1C` (stereo not given), the growth is 86.4%. To `COc1ccc(-c2ccc3c4c(cccc24)C(=O)N(N2C(=O)c4cccc5cccc(c45)C2=O)C3=O)cc1` belongs 102%.

For the compound `C#C[C@]1(O)CC[C@H]2[C@@H]3CC=C4c5sc(Nc6nc(C)cc(OC)n6)nc5CC[C@]4(C)[C@H]3CC[C@@]21C`, the growth is 92.9%.

As to `COc1cc2c3c(n(CCCNC4CCC4)c(=O)c2cc1OC)-c1cc2c(cc1C3=O)OCO2`, the growth is -37.7% (active).

Consider `CC(=O)c1sc(Nc2cccc(Nc3nc(C)c(C)s3)c2)nc1C`, for which the growth is 61.7%. Then `IP(CCCCCCCCCCSc1n(Cc2ccc3ccccc3c2)c(-c2ccccc2)c(-c2ccccc2)[n+]1Cc1ccc2ccccc2c1)(c1ccccc1)(c1ccccc1)c1ccccc1`, with -68.4% (active); and `N#C/C(=C\c1ccc2ccccc2c1)C(=O)Nc1sc2c(c1C#N)CCC2`, with 113%.

For the origin of these results see PubChem BioAssay (NCI).
